# In PubChem BioAssay AID743285 (National Center for Advancing Translational Sciences (NCATS), 2014):
# Screen size: about 1,100 compounds; fewer than 10 were called active. The list is a sample of the results. Values without a mark were called inactive. The call rests on the fitted dose curve; in most records, active means well fitted curve in the direction sought with a large enough effect; inconclusive means small, poorly fitted or top-dose-only effect, or another doubt; inactive means no such curve, though single readings can be large or run the other way.
# Assay: qHTS for Inhibitors of PI5P4K: ADP-Glo counter assay
# Settings: ADP-Glo detection counter-screen, luciferase luminescence, no enzyme; series mostly up to 76.9 µM; activity change, negative = inhibition: at the top concentration
# Text: In addition to finding PI5P, we discovered the type II phosphatidylinositol 5-phosphate 4-kinase (PI5P4K) family (alpha, beta, gamma isoforms) that catalyze the conversion of PI5P to PI(4,5)P2. Alternatively, PI(4,5)P2 can also be synthesized through phosphatidylinositol-4-phosphate (PI4P) by the type I phosphatidylinositol 4-phosphate 5-kinases (PI4P5K). These PI5P4K enzymes therefore represent one way by which cells can regulate endogenous PI5P levels and play important roles in insulin signaling and in stress responses. […] A qHTS PI5P4K-alpha ADP-Glo assay was developed to identify specific modulators of human PI5P4K, phosphatidylinositol-5-phosphate 4-kinase (Type II PIPK). This assay was screened against the MLSMR containing ~400,000 small molecules (PubChem AID 652105). To confirm that the hits were not interacting with the detection enzyme system, a 1536-well counterscreen against the ADP-Glo kit (Promega) was utilized, as described in Davis et al., 2013 [1]. For this assay, an ATP/ADP mix of 80% ATP and 20% ADP was used to mimic the PI5P4K-alpha enzyme reaction. […] Therefore, true inhibitors of PI5P4K-alpha should have no activity in this assay. Davis et al., PLoS One. 2013;8(1):e54127. NIH Chemical Genomics Center [NCGC] NIH Molecular Libraries Probe Centers Network [MLPCN] MLPCN Grant: MH096575 Assay Submitter (PI): Atsuo Sasaki, Beth Israel Deaconess Medical Center
# Two micoliter of assay buffer (0.038 M HEPES pH 7.4, 0.28 mM EGTA, 0.1% CHAPS, 7.5% DMSO) was dispensed into Greiner white solid bottom 1536-well assay plates. Compounds were then transferred via Kalypsys pin tool equipped with 1536-pin array (10 nL slotted pins, V&P Scientific, San Diego, CA). Next, 1 uL of ATP / ADP mix (4 uM ATP / 1 uM ADP final concentrations in 20 mM HEPES pH 7.4, 60 mM MgCl2, and 0.1% CHAPS) was added for a total reaction volume of 3 uL. The plates were incubated at room temperature for 60 minutes. To detect the activity, 2 uL of ADP-Glo reagent 1 was added to each well followed by 45 min room temperature incubation. Then, 4 uL of ADP-Glo reagent 2 was added to each well and the plates were incubated further for 30 min at room temperature. Finally, luminescence signal was detected using the PerkinElmer ViewLux plate reader (30 sec exposure). The data was normalized to control wells with 20% ADP / 80% ATP and wells with 100% ATP.
# On the % scale 0 is the no-effect control and ±100 the full control effect.
row,Compound,"activity change, negative = inhibition [%]"
1,Cc1cnc(NC(=O)CSc2c(Cl)cccc2Cl)s1,-1.84
2,Cc1cc(=O)n2[nH]c(-c3sccc3-n3c(C)ccc3C)cc2n1,-6.46
3,O=C(Cc1cccs1)N(CC1CCCO1)C1(C(=O)NC2CCCCC2)CCCCC1 (stereo not given),-3.41
4,CCOC(=O)C1Nc2ccc(C(F)(F)F)cc2C2C=CCC12 (stereo not given),4.47
5,O=C1CC(c2ccccc2)=NN1c1ccc([N+](=O)[O-])cc1,-4.44
6,CC(=O)N1c2ccc(S(=O)(=O)NCCC(=O)N(C)C3CCCCC3)cc2CC1C (stereo not given),-6.51
7,O=C(COc1ccc(-n2cnnn2)cc1)Nc1ccccc1Cl,-3.16
8,Cc1cccnc1NC(=O)CSc1nnc(COc2ccc(C(C)C)cc2)n1C,0.783
9,O=C(Nc1ccc(S(=O)(=O)Nc2nccs2)cc1)c1cc(-c2ccncc2)nc2ccccc12,1.58
10,Cc1csc(=O)n1CCC(=O)OCC(=O)Nc1ccc(N2CCOCC2)cc1,1.61
11,CCC(c1nnnn1Cc1ccco1)N(CCc1ccccc1)Cc1cc2ccc(OC)cc2[nH]c1=O (stereo not given),4.11
12,Cc1ccc(C(c2nnnn2CS(=O)(=O)c2ccc(C)cc2)N2CCC(C)CC2)cc1 (stereo not given),4.38
13,COc1cccc2c(C)c(C(=O)O)[nH]c12,-4.76
14,CC(CNC(=O)c1ccc(Br)o1)NC(=O)c1ccc(Br)o1 (stereo not given),-11
15,Cc1ccc(Cc2c(-c3ccco3)nc3ccc(Cl)cn23)cc1,-6.35
16,OCCNc1nc(Nc2ccc(Cl)c(Cl)c2)nc2ccccc12,-2.85
17,O=C(c1cc(-c2ccco2)nc2ccccc12)N(Cc1nnc(-c2ccc(Cl)cc2)o1)C1CC1,3.35
18,O=C(c1cc2c(s1)CCC2)N1CCN(c2ccccc2)CC1,0.844
19,O=C(c1cccnc1)N(c1cc2sc(=O)oc2c2ccccc12)S(=O)(=O)c1ccccc1,-0.127
20,COc1ccc(C(=O)N2CCC(C(=O)Nc3ccc(C)cc3)CC2)cc1,0.698
21,COc1ccc(OCCCC(=O)Nc2nnc(C3CCCO3)s2)cc1 (stereo not given),-0.361
22,Cc1cc(NC(=O)Nc2ccccc2[N+](=O)[O-])no1,4.52
23,O=c1oc2cc(O)ccc2cc1-c1ccc(F)cc1,-12.4

row,Compound,"activity change, negative = inhibition [%]"
1,COCCNC(=O)Nc1ccc2nc(-c3ccco3)c(-c3ccco3)nc2c1,-14.7
2,COc1ccc(S(=O)(=O)/N=C2\C=C(NS(=O)(=O)c3ccccc3)C(=O)c3ccccc32)cc1,-15.5
3,COc1ccc(CCCc2nnc(SCc3nc4ccccc4c(=O)[nH]3)n2C)cc1,-7.05
4,CCOC(=O)c1cc2c(=O)[nH]c(C(Cl)(Cl)Cl)nc2o1,2.4
5,OCCCNc1nccc(-c2cc(Nc3cccc(Cl)c3)ncn2)n1,-9.65
6,O=S(=O)(Nc1ccc2cn[nH]c2c1)c1ccccc1,4.71
7,COc1cccc(C(=O)Nc2nc3ccc(S(C)(=O)=O)cc3s2)c1,1.96
8,O=c1[nH]c2ccccc2n2c(-c3ccccc3)nnc12,-11.3
9,O=C(Cn1cnc2c(OCc3ccccc3)ncnc21)NCc1nc2ccccc2[nH]1,0.0717
10,O=C(Nc1nc(-c2ccncc2)cs1)C1COc2ccccc2O1 (stereo not given),-2.71
11,COc1cc(=O)[nH]c(=O)n1C(=O)Cc1ccccc1,-8.78
12,COc1ccc(-c2cc(C(=O)Nc3ccccc3O)c3ccccc3n2)cc1,-3.69
13,Cc1cccc(C)c1NC(=O)C(c1ccc(C(F)(F)F)cc1)n1c(=O)c(-c2ccco2)nc2ccccc21 (stereo not given),-3.23
14,O=C(NC1CCCCC1)C(c1cc2ccccc2o1)n1c(=O)c(-c2ccco2)nc2ccccc21 (stereo not given),-1.4
15,COc1ccc(C(CNC(=O)c2ccc(OCc3cscn3)cc2)N2CCCC2)cc1 (stereo not given),-7.47
16,Cc1cc2nc(-c3ccco3)c(Cc3cccc(F)c3)n2c(C)c1Br,-11.4
17,O=C(CCNS(=O)(=O)c1ccc(Br)s1)NCc1ccccc1Cl,-7.75
18,C[C@H](NC(=O)c1nc[nH]c1C(=O)N[C@@H](C)C(=O)OC(C)(C)C)C(=O)OC(C)(C)C,1.4
19,CC(Oc1ccc(F)cc1)C(=O)N1CCN(c2ncccn2)CC1 (stereo not given),-2.05
20,Cn1c(SCC(=O)Nc2ccc(Cl)cc2)nc(O)cc1=O,4.32
21,Cc1ccc(Cn2c(C)nc3c(c2=O)c2nc4ccccc4nc2n3Cc2ccco2)cc1,3.85
22,O=C(COC(=O)c1ccccc1O)NCc1ccco1,-6.69
